Hit rate of the full screen: of about 1,300 compounds, about 140 (11%) were called active. A selection follows. Measured potencies and affinities stand elsewhere. Values without a mark were called inactive. The rule behind the calls is not given here.

In this experiment the target is Prostaglandin E2 receptor EP2 subtype (Homo sapiens) (UniProt P43116). Nature of the experiment: EP2 receptor modulators, dose response, cell-based, human EP2, PGE2 EC50 shift (AID 1421). The following applies: EP2-expressing cells, PGE2 EC50 shift by compound; at 20 µM.
Sequence of Prostaglandin E2 receptor EP2 subtype (Homo sapiens) (P43116 whole entry, looked up): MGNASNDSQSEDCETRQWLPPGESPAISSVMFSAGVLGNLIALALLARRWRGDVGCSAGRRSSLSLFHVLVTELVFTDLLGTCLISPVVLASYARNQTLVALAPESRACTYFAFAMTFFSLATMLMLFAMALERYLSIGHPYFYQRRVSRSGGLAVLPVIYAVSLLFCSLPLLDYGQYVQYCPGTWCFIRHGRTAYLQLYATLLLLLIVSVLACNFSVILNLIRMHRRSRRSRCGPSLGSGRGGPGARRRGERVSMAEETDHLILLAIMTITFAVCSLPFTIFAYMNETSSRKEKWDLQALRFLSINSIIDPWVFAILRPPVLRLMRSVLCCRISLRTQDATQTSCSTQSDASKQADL
With `CCN(CC)CCN1C(=O)c2cccc3cc(N)cc(c23)C1=O`, the PGE2 EC50 with compound was 0.76 nM.

Take `Brc1ccccc1Cn1c(-c2cscn2)nc2ccccc21`: the PGE2 EC50 with compound was 0.39 nM.

Take `FC(F)(F)c1nnc(-c2ccccc2)nc1Sc1ccccc1`: the PGE2 EC50 with compound is 0.72 nM.

Consider `c1ccc(-c2n[nH]nc2-c2ccccc2)cc1`, for which the PGE2 EC50 with compound was 0.21 nM.

In the case of `CCN1C(=O)/C(=C2/C=CC=CN2C)SC1=S`, the PGE2 EC50 with compound was 0.94 nM.

On to `Nc1ccccc1CCCC(=O)O`, for which the PGE2 EC50 with compound is 0.94 nM.

For `COc1cc2ccccc2cc1C(=O)NC(=S)Nc1cccc(C(=O)O)c1`, the PGE2 EC50 with compound was 6.94 nM.

In the case of `O=C(Nc1ccccc1Oc1ccccc1)c1ccccc1F`, the PGE2 EC50 with compound is 0.17 nM.

Turning to `Cc1sc(NC(=O)CN2CCOCC2)c(C(=O)c2ccccc2)c1C`, the PGE2 EC50 with compound is 0.63 nM.

In the case of `CC1CCCCN1C(=O)/C(=C\c1ccccc1)c1ccccc1` (centres undefined), the PGE2 EC50 with compound was 0.44 nM.

Regarding `CCc1ccccc1NC(=S)N(Cc1ccco1)C(C)c1cccs1` (centres undefined), the PGE2 EC50 with compound is 0.38 nM.

`CCOC(=O)C1=C(N)OC(C)=C(C#N)C1c1ccco1` (centres undefined): the PGE2 EC50 with compound was 0.56 nM.

On to `S=c1[nH]nc(C2CCCCC2)n1Cc1ccccc1`, for which the PGE2 EC50 with compound was 0.39 nM.

Take `C=CCc1cc(C=O)cc(OC)c1OCc1ccc(Cl)cc1`: the PGE2 EC50 with compound is 0.92 nM.

`CNC(=O)NC(=O)CSc1nc(-c2cccs2)c(C#N)c(=O)[nH]1`: the PGE2 EC50 with compound was 15.8 nM.

With `CC(Cc1ccccc1)NC(=O)C1(c2ccccc2)CCOCC1` (centres undefined), the PGE2 EC50 with compound was 1.12 nM.

With `CCOC(=O)c1cnc2c(c(C)nn2C)c1Oc1ccc(Cl)cc1`, the PGE2 EC50 with compound was 0.52 nM.

For `C=CCn1c(=O)c(C(=O)NCCc2ccccc2)c(O)c2ccccc21`, the PGE2 EC50 with compound was 0.5 nM.

Take `CC(C)Cc1nc(SCc2cccnc2)c2c(=O)n(C)c(=O)n(C)c2n1`: the PGE2 EC50 with compound is 0.37 nM.

`Cc1ccc2nc(SCC(=O)NCc3ccco3)c(C)cc2c1`: the PGE2 EC50 with compound was 0.5 nM.

As for `COc1cc(OC)c2c(OC)c(-c3ccc4c(c3)OCO4)c(=O)oc2c1`, the PGE2 EC50 with compound is 0.39 nM.

Turning to `CCC1C/C(=C/c2ccco2)C(=O)/C(=C/c2ccco2)C1` (centres undefined), the PGE2 EC50 with compound is 0.69 nM.

`Cc1cc(C)c(S(=O)(=O)c2ccccc2)c(OC(=O)c2c(Cl)cc(Cl)cc2Cl)n1`: the PGE2 EC50 with compound is 0.38 nM.

For the molecule `c1ccc(CCc2cccnc2)nc1`, the PGE2 EC50 with compound was 0.8 nM.

As for `Cc1noc(C)c1CSc1ncnc2sc3c(c12)CCC(C)C3` (centres undefined), the PGE2 EC50 with compound was 0.4 nM.

For the molecule `Cc1noc(C)c1CSc1ncnc2sc3c(c12)CCCCC3`, the PGE2 EC50 with compound was 0.42 nM.

Consider `CC(=O)O[C@H]1C[C@@H](OC(C)=O)C(C)(C)C2C[C@@H](OC(C)=O)[C@]3(C)C([C@H](OC(C)=O)C[C@@]4(C)[C@H](c5ccoc5)OC(=O)[C@H]5O[C@]543)[C@]21C` (some centres undefined), for which the PGE2 EC50 with compound was 0.32 nM.

For the molecule `Cc1ccc(C)n1-n1cnc2scc(-c3cccs3)c2c1=O`, the PGE2 EC50 with compound is 0.29 nM.

As to `COC(=O)c1sccc1NC(=O)c1cc2c(s1)CCCC2`, the PGE2 EC50 with compound is 0.5 nM.

With `COc1ccc(Cc2n[nH]c(=S)n2Cc2ccccc2)cc1Cl`, the PGE2 EC50 with compound is 0.57 nM.

Turning to `CCOC(=O)c1c(NC(=O)Cc2cccs2)sc(C)c1C`, the PGE2 EC50 with compound was 0.53 nM.

Turning to `CCOC(=O)Nc1sc2c(c1C(=O)OCC)CCC2`, the PGE2 EC50 with compound was 0.57 nM.

As to `COC(=O)c1c(NC(=O)c2ccc(Br)s2)sc2c1CCC2`, the PGE2 EC50 with compound is 0.42 nM.

As for `CCOC(=O)c1c(NC(=O)CN2CCN(C(=O)c3ccco3)CC2)sc2c1CCCC2`, the PGE2 EC50 with compound was 0.59 nM.

In the case of `CCOC(=O)c1c(/N=C/C2C(=O)CCCC2=O)sc2c1CCCC2`, the PGE2 EC50 with compound was 0.36 nM.

With `COC(=O)c1c(NC(=O)Cc2cccs2)sc2c1CCCC2`, the PGE2 EC50 with compound is 0.49 nM.

Consider `CCOC(=O)c1c(NC(=O)c2ccc(Br)o2)sc(C)c1CC`, for which the PGE2 EC50 with compound is 0.27 nM.

For the molecule `CCOC(=O)c1c(NC(=O)c2cccs2)sc2c1CCN(C(=O)OCC)C2`, the PGE2 EC50 with compound is 0.43 nM.

In the case of `Cc1cccc(/N=C/c2c(O)ccc3oc4c(c23)CCCC4)n1`, the PGE2 EC50 with compound is 1.21 nM.

Regarding `C=CCSc1nc2ccsc2c(=O)n1-c1ccccc1`, the PGE2 EC50 with compound was 0.37 nM.

For the molecule `Oc1ccc(/C=N/N2CCN(C3c4ccccc4-c4ccccc43)CC2)c(O)c1`, the PGE2 EC50 with compound was 0.25 nM.

For the molecule `COc1cc(NC(=S)NC(=O)c2cc(C)cc(C)c2)ccc1NC(=O)c1cccs1`, the PGE2 EC50 with compound was 0.3 nM.

On to `O=S(=O)(c1cccs1)N1CN(Cc2cccs2)c2nc3ccccc3nc21`, for which the PGE2 EC50 with compound was 0.45 nM.

`CCOC(=O)c1c(NC(=O)CN(CC)CC)sc2c1CCN(C(=O)OCC)C2`: the PGE2 EC50 with compound is 0.29 nM.

As to `CCOC(=O)c1c(N)nn(C(=O)C(C)(C)C)c1-c1ccccc1`, the PGE2 EC50 with compound was 0.11 nM.

In the case of `Cc1cc(NC(=O)c2cc(-c3ccncc3)nc3c(C)cccc23)no1`, the PGE2 EC50 with compound was 0.92 nM.

In the case of `CCOC(=O)c1c(NC(=O)Cn2nnc3ccccc32)sc2c1CCC(C)C2` (centres undefined), the PGE2 EC50 with compound is 0.53 nM.

With `CCOC(=O)c1c(NC(=O)c2ccn(CC)n2)sc2c1CCCC2`, the PGE2 EC50 with compound was 0.33 nM.

As for `COC(=O)c1c(NC(=O)c2ccccc2N(C)S(=O)(=O)c2ccccc2)sc2c1CCCC2`, the PGE2 EC50 with compound is 0.38 nM.

As to `CCOC(=O)c1c(NC(=O)c2ccc(N3C(=O)[C@@H]4[C@H](C3=O)[C@H]3C=C[C@@H]4C3)cc2)sc2c1CC(C)CC2` (some centres undefined), the PGE2 EC50 with compound is 0.47 nM.

Turning to `CC(=O)Nc1sc2c(c1C(c1cccs1)N1CCOCC1)CCCC2` (centres undefined), the PGE2 EC50 with compound was 0.33 nM.

Turning to `COC(=O)c1c(NC(=S)NN2CCOCC2)sc2c1CCCC2`, the PGE2 EC50 with compound is 0.39 nM.

Consider `CCOC(=O)c1c(NC(=O)COC(=O)Cn2c(C)nc3ccccc32)sc2c1CCCC2`, for which the PGE2 EC50 with compound is 0.55 nM.

In the case of `CCOc1ccccc1COC(=O)c1cccc(-n2cnnn2)c1`, the PGE2 EC50 with compound was 0.54 nM.

As for `C/C(Cl)=C/Cn1c(SC(C)C)nc2c1c(=O)[nH]c(=O)n2C`, the PGE2 EC50 with compound is 0.83 nM.

Regarding `NS(=O)(=O)c1ccc(NCc2cnc3ccccc3n2)cc1`, the PGE2 EC50 with compound was 1.13 nM.

Turning to `Cc1ccccc1/C=C/c1nc2ccccc2c(=O)n1CCc1ccccc1`, the PGE2 EC50 with compound is 0.19 nM.

On to `COc1cc(C2Oc3cc(C4Oc5cc(O)cc(O)c5C(=O)C4O)ccc3OC2CO)ccc1O` (centres undefined), for which the PGE2 EC50 with compound is 1.94 nM.

Turning to `CCCCC(=O)Nc1sc2c(c1C(=O)OCC)CCC(C=O)=C2Cl`, the PGE2 EC50 with compound was 1.75 nM.

The values above are taken from PubChem BioAssay AID1421 (Emory University Molecular Libraries Screening Center, 2008).
